# In PubChem BioAssay (NCATS):
# Where “and” joins values, the source holds several entries; their conditions need not be identical. Equal values may be shown once. Records with an inconclusive call do not appear. A call without a number means that no potency is given here. Values without a mark were called inactive. Calls of active or inactive are those of the source. Calls come from the whole dose curve; as a rule, active = well fitted curve in the direction sought with a large enough effect; inconclusive = small, poorly fitted or top-dose-only effect, or another doubt; inactive = no such curve, though single readings can be large; an effect the other way counts as inactive or inconclusive.
# How the values were obtained:
# [1] = Quantitative highthroughput screen to assess conditional lethalithy of NOMO1 cells grown in RPMI1640 with untreated serum (RPMI+s) (AID 1963876); note: nearly all actives have a fitted effect of over 35% in size
# Outline: (§1)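 Each medium arm—HPLM with 10% dialyzed FBS, or RPMI1640 with 5 mM glucose and 10% untreated or dialyzed FBS—was screened against an 11-point, 3-fold compound titration for 48 h at 37 °C, with CellTiter-Glo luminescence as endpoint.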
# [2] = Quantitative highthroughput screen to assess conditional lethalithy of NOMO1 cells grown in RPMI1640 with dialyzed fetal bovine serum (RPMI+ds) (AID 1963877); note: nearly all actives have a fitted effect of over 30% in size; for viability: series mostly up to about 46 µM
# Outline: as §1
# [3] = Quantitative highthroughput screen to assess conditional lethalithy of NOMO1 cells grown in Human Plasma-Like Medium with dialyzed fetal bovine serum (HPLM+ds) (AID 1963878); note: nearly all actives have a fitted effect of over 35% in size
# Outline: as §1
# [4] = Quantitative highthroughput screen to assess conditional lethalithy of P12 Ichikawa cells grown in Human Plasma-Like Medium with dialyzed fetal bovine serum (HPLM+ds) (AID 1963879); conditions: Potency: viability; note: nearly all actives have a fitted effect of over 35% in size; for viability: series mostly up to about 46 µM
# Outline: as §1
# [5] = Quantitative highthroughput screen to assess conditional lethalithy of P12 Ichikawa cells grown in RPMI1640 with dialyzed fetal bovine serum (RPMI+ds) (AID 1963880); conditions: Potency: P12-Ichikawa viability; note: nearly all actives have a fitted effect of over 35% in size
# Outline: as §1
# [6] = Quantitative highthroughput screen to assess conditional lethalithy of P12 Ichikawa cells grown in RPMI1640 with untreated serum (RPMI+s) (AID 1963881); conditions: Potency: viability; note: nearly all actives have a fitted effect of over 35% in size; for viability: series mostly up to about 46 µM
# Outline: as §1
# [7] = Quantitative highthroughput screen to assess conditional lethalithy of SEM cells grown in Human Plasma-Like Medium with dialyzed fetal bovine serum (HPLM+ds) (AID 1963882); note: nearly all actives have a fitted effect of over 35% in size; for viability: series mostly up to about 46 µM
# Outline: as §1
# [8] = Quantitative highthroughput screen to assess conditional lethalithy of SEM cells grown in RPMI1640 with dialyzed fetal bovine serum (RPMI+ds) (AID 1963884); note: nearly all actives have a fitted effect of over 35% in size; for viability: series mostly up to about 46 µM
# Outline: as §1
# [9] = Quantitative highthroughput screen to assess conditional lethalithy of SEM cells grown in RPMI1640 with unreated serum (RPMI+s) (AID 1963883); note: nearly all actives have a fitted effect of over 35% in size
# Outline: as §1
# [10] = Cellular viability qHTS for adrenocortical cancer (ACC) cell line SW-13 (AID 1963989); conditions: SW-13 ACC cells viability, CellTiter-Glo, 48 h; activity (max response): hits give low values; note: nearly all actives have a fitted effect of over 65% in size;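 for activity (max response): cells grown in serum-free medium with ITS supplement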
# Outline: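 48 h treatment, SW-13 in ITS/DMEM serum-free; doses up to 46 uM; readout CellTiter-Glo luminescence; curve fit four-parameter logistic.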
# [11] = Cellular viability qHTS for adrenocortical cancer (ACC) cell line NCI-H295R (AID 1963990); note: nearly all actives have a fitted effect of over 60% in size
# Outline: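 Compound titrations (up to 46 uM final) are applied to NCI-H295R cultures for 48 h at 37C. Viable cell number is estimated by CellTiter-Glo signal, normalised to DMSO and doxorubicin controls.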
# Potency is the fitted concentration of half-maximal effect.
SMILES,Potency [1],Potency [2],Potency [3],Potency [4],Potency [5],Potency [6],Potency [7],Potency [8],Potency [9],activity (max response) [10],Potency [11],Potency [10]
Cc1coc2c1C(=O)C(=O)c1c-2ccc2c(C)cccc12,inactive,inactive,inactive,inactive,inactive,inactive,inactive,inactive,–,–,–,–
CC(=O)O[C@H]1C[C@@H]2CC[C@H]3[C@H]4C[C@H]([N+]5(C)CCCCC5)[C@@H](OC(C)=O)[C@@]4(C)CC[C@@H]3[C@@]2(C)C[C@H]1[N+]1(C)CCCCC1,inactive,inactive,inactive,inactive,inactive,inactive,inactive,inactive,inactive,7.56%,inactive,–
C[C@H]1Oc2cc(cnc2N)-c2c(nn(C)c2C#N)CN(C)C(=O)c2ccc(F)cc21,inactive,inactive,inactive,inactive,inactive,inactive,inactive,inactive,inactive,-27%,17800 nM (active),–
O=C(O)[C@@H](c1ccc(OCc2ccc3ccccc3n2)cc1)C1CCCC1,inactive,inactive,inactive,inactive,inactive,inactive,inactive,–,inactive,-1.81%,inactive,–
Cc1csc(NC(=O)c2sc3nc4c(c(C(F)(F)F)c3c2N)CCC4)n1,inactive,inactive,inactive,inactive,inactive,inactive,inactive,inactive,inactive,-2.72%,inactive,–
COc1cccc(Nc2c(C(N)=O)cnc3c(C)cc(S(=O)(=O)c4cccc(C(=O)N(C)C)c4)cc23)c1,inactive,inactive,inactive,inactive,inactive,inactive,inactive,–,inactive,11.8%,inactive,–
CC(=O)[C@H]1CC[C@H]2[C@@H]3CC=C4C[C@@H](O)CC[C@]4(C)[C@H]3CC[C@]12C,inactive,inactive,inactive,inactive,inactive,inactive,inactive,inactive,inactive,14.9% and 3.3%,inactive,–
O=C1NCCc2[nH]c(-c3ccncc3)cc21,18700 nM (active),20900 nM (active),18700 nM (active),16600 nM (active),14800 nM (active),14800 nM (active),13200 nM (active),14800 nM (active),13200 nM (active),–,7080 nM (active),7940 nM (active)
CCN(CC)CCn1c(=O)c(Cc2ccc(OC)cc2)nc2ccccc21,inactive,inactive,inactive,inactive,inactive,inactive,inactive,inactive,inactive,-3.48%,inactive,–
CC1(C)S[C@H]2[C@H](NC(=O)[C@@H](N)c3ccc(O)cc3)C(=O)N2[C@@H]1C(=O)O,8330 nM (active),9350 nM (active),5260 nM (active),7430 nM (active),5900 nM (active),8330 nM (active),–,inactive,–,–,–,–
O=NN(CCCl)C(=O)NCCCl,inactive,inactive,inactive,inactive,inactive,inactive,inactive,inactive,–,15.2%,inactive,–
COc1cc([C@H]2Oc3cc([C@H]4Oc5cc(O)cc(O)c5C(=O)[C@H]4O)ccc3O[C@H]2CO)ccc1O,inactive,inactive,inactive,inactive,inactive,inactive,–,–,inactive,–,–,–
Cc1cc(SCc2sc(-c3ccc(C(F)(F)F)cc3)nc2C)ccc1OCC(=O)O,inactive,inactive,inactive,inactive,inactive,inactive,–,–,–,–,inactive,–
O=c1n(CCCN2CCN(c3cccc(Cl)c3)CC2)nc2ccccn12,inactive,inactive,inactive,inactive,inactive,inactive,–,inactive,–,-1.77%,–,–
CCOc1cc2ncc(C#N)c(Nc3ccc(OCc4ccccn4)c(Cl)c3)c2cc1NC(=O)C=CCN(C)C,526 nM (active),935 nM (active),332 nM (active),590 nM (active),1050 nM (active),–,332 nM (active),296 nM (active),148 nM (active),–,–,–
OC1CCC(Nc2ncc3nc(Nc4c(F)cc(F)cc4F)n([C@@H]4CCOC4)c3n2)CC1 (stereo partly drawn),inactive,inactive,inactive,inactive,inactive,inactive,–,inactive,–,–,inactive,–
C=C1C(=CC=C2CCC[C@]3(C)[C@@H]([C@H](C)C=C[C@H](C)C(C)C)CC[C@@H]23)C[C@@H](O)C[C@@H]1O,16600 nM (active),20900 nM (active),8330 nM (active),8330 nM (active),14800 nM (active),9350 nM (active),–,–,–,-0.683%,inactive,–
CCc1cnn2c(NCc3ccc[n+]([O-])c3)cc(N3CCCC[C@@H]3CCO)nc12,118 nM (active),93.5 nM (active),105 nM (active),118 nM (active),118 nM (active),–,74.3 nM (active),59 nM (active),59 nM (active),–,–,–
COc1cc(Cl)cn2c(-c3cccc(NC4CNC4)n3)cnc12,inactive,inactive,inactive,inactive,inactive,inactive,–,inactive,inactive,–,–,–

SMILES,Potency [1],Potency [2],Potency [3],Potency [4],Potency [5],Potency [6],Potency [7],Potency [8],Potency [9],activity (max response) [10],Potency [11],Potency [10]
NCc1ccc(OCCCc2sc(-c3ccc4c(c3)/C(=N/Nc3nc5ccccc5s3)CCC4)nc2C(=O)O)cc1,5.9 nM (active),16.6 nM (active),inactive,4.7 nM (active),9.3 nM (active),33.1 nM (active),–,4.7 nM (active),–,-8.27%,inactive,–
CC[C@@H]1C=C(C)C[C@H](C)C[C@H](OC)[C@H]2O[C@@](O)(C(=O)C(=O)N3CCCC[C@@H]3C(=O)O[C@H](C(C)=C[C@@H]3CC[C@H](Cl)[C@H](OC)C3)[C@H](C)[C@@H](O)CC1=O)[C@H](C)C[C@H]2OC,inactive,inactive,inactive,inactive,inactive,inactive,–,1480 nM (active),–,–,–,–
Cc1ccc(NC(=O)c2cccc(N(C)C)c2)cc1NC(=O)c1ccc(O)cc1,inactive,inactive,inactive,inactive,inactive,inactive,–,–,inactive,–,inactive,–
CCOC(=O)[C@H](CCc1ccccc1)N[C@@H](C)C(=O)N1CCCC1C(=O)O (stereo partly drawn),inactive,inactive,inactive,inactive,inactive,inactive,inactive,inactive,–,–,–,–
Cc1cc(OCCCc2c(C(=O)O)n(Cc3cccnc3)c3c(-c4c(COc5ccc(N6CCN([S+](C)(=O)[O-])CC6)cc5)nn(C)c4C)cccc23)cc(C)c1Cl,inactive,inactive,inactive,inactive,inactive,inactive,inactive,18700 nM (active),–,–,–,–
CC(=O)SC[C@@H](C)C(=O)N1CCC[C@H]1C(=O)N[C@@H](Cc1ccccc1)C(=O)O,inactive,inactive,inactive,inactive,inactive,inactive,–,inactive,inactive,16.6%,inactive,–
COc1cccc(N(C)C(=S)Oc2ccc3c(c2)CCCC3)n1,inactive,inactive,inactive,inactive,inactive,–,inactive,–,inactive,–,–,–
Cc1cc(C=c2sc3nc4ccccc4n3c2=O)c(C)n1-c1ccccc1,inactive,inactive,inactive,inactive,inactive,–,inactive,inactive,inactive,–,–,–
O=C1NC(=O)C(=Cc2ccc3nccnc3c2)S1,inactive,inactive,inactive,inactive,inactive,inactive,–,inactive,inactive,–,–,–
C[C@@H]1[C@H](C)CC[C@]2(C(=O)O)CC[C@]3(C)C(=CC[C@@H]4[C@@]5(C)CC[C@H](O)C(C)(C)[C@H]5CC[C@]43C)[C@@H]12,inactive,inactive,inactive,inactive,inactive,inactive,inactive,inactive,–,–,–,–
Cc1cc(-c2nnc3n2CCCCC3)c(C)n1-c1ccccc1,inactive,inactive,inactive,inactive,inactive,inactive,–,inactive,–,–,–,–
C[C@H](CCC(=O)O)[C@H]1CC[C@H]2[C@@H]3[C@H](O)C[C@@H]4C[C@H](O)CC[C@]4(C)[C@@H]3CC[C@]12C,inactive,inactive,inactive,inactive,inactive,inactive,inactive,inactive,–,–,–,–
CC[C@H]1OC(=O)[C@H](C)C(=O)[C@H](C)[C@@H](O[C@H]2O[C@H](C)C[C@H](N(C)C)[C@@H]2O)[C@](C)(OC)C[C@@H](C)C(=O)[C@H](C)[C@H]2N(CCCCn3cnc(-c4cccnc4)c3)C(=O)O[C@]12C,inactive,inactive,inactive,inactive,inactive,–,inactive,inactive,inactive,–,–,–
Nc1cccc(S(=O)(=O)N2CCCN(S(=O)(=O)c3ccc4c(c3)OCCO4)CC2)c1,inactive,inactive,inactive,inactive,inactive,inactive,inactive,–,–,-19.9%,inactive,–
COc1ccc(CCC(=O)Nc2nc3ccc(Cl)cc3s2)cc1OC,inactive,inactive,inactive,inactive,inactive,inactive,inactive,inactive,–,–,–,–
COc1cc(F)c(C(C)C)cc1-c1ccc(C(F)(F)F)cc1CN1C(=O)O[C@H](c2cc(C(F)(F)F)cc(C(F)(F)F)c2)[C@@H]1C,inactive,inactive,inactive,inactive,inactive,inactive,inactive,–,–,-14.8%,inactive,–
COc1ccc(-c2cc(=O)c3c(O)cc(O)cc3o2)cc1O,inactive,inactive,inactive,inactive,inactive,inactive,–,–,–,-29.6%,–,–
CCC(C=C[C@@H]1OC(=O)C=C[C@H]1C)=C[C@H](C)CC=CC(C)=C[C@@H](C)C(=O)[C@@H](C)[C@H](O)[C@@H](C)CC(C)=CC(=O)O,110 nM (active),87.7 nM (active),78.2 nM (active),110 nM (active),87.7 nM (active),87.7 nM (active),–,22 nM (active),15.6 nM (active),–,–,–
